# Counter-ions that a name gives are not always drawn. A number with no mark means an inactive call.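 How the source made its calls: active = normalised median growth AUC below 0.1 of DMSO control; inactive = AUC 0.1 or higher.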
# Legend:
# Assay in all cases: growth AUC normalised to DMSO control (median) (fraction of control); higher = less growth inhibition, active = hit call of the paper
# Details in all cases: 20 µM
# P. vulgatus RND KO = tested on: P. vulgatus RND KO
# Method in brief: (§1)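 Strains were passaged twice overnight without oxygen, then grown in mGAM in 96-well plates with each approved-drug library compound at 20 μM and 1% DMSO, starting at OD578 0.01. OD578 was read hourly for 24 h inside an anaerobic incubator. Curves were truncated at entry into stationary phase, and the trapezoidal-rule area under the curve was normalised to same-plate vehicle wells. The value is the median across three biological replicates.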
# P. vulgatus WT = tested on: P. vulgatus WT
# Method in brief: as §1
# [1] = tested on: S. enterica typhimurium WT
# Method in brief: as §1
# [2] = tested on: S. enterica typhimurium tolC KO
# Method in brief: as §1
# 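Further: active when median AUC fell below 0.1.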
Compound,growth AUC normalised to DMSO control (P. vulgatus RND KO),growth AUC normalised to DMSO control (P. vulgatus WT),growth AUC normalised to DMSO control [1],growth AUC normalised to DMSO control [2]
CC(C)Nc1ncccn1 [Isaxonine],0.976,0.953,0.999,1
O=C1c2cccc3c2[C@H](CCC3)CN1[C@@H]1CN2CCC1CC2 [Palonosetron hydrochloride],0.973,1,1,0.998
COc1cccc(OC)c1C(=O)N[C@@H]1C(=O)N2[C@@H]1SC(C)(C)[C@@H]2C(=O)O [Methicillin sodium],,0.708,0.99,0.482
COc1ccc(CNc2nc(N3CCC[C@H]3CO)ncc2C(=O)NCc2ncccn2)cc1Cl [Avanafil],1,1.03,1.01,0.962
NC(=O)c1cc[n+](CC2=C(C(=O)O)N3C(=O)[C@@H](NC(=O)C(c4ccccc4)S(=O)(=O)[O-])[C@H]3SC2)cc1 (some centres undefined) [Cefsulodin Sodium Salt Hydrate],,,0.995,0.986
Cc1cccc(C)c1NC(=O)CC12CCCN1CCC2 [Pilsicainide Hydrochloride],1.05,1.09,1,1
CCCNC(C)(C)C(=O)Nc1ccccc1C [Quatacaine],1.01,1.03,1,0.975
Nc1nc(/C(=C/CC(=O)O)C(=O)N[C@@H]2C(=O)N3C(C(=O)O)=CCS[C@H]23)cs1 [Ceftibuten],,0.58,0.746,
Cn1nnnc1SCC1=C(C(=O)O)N2C(=O)[C@@H](NC(=O)[C@H](O)c3ccccc3)[C@H]2SC1 [Cefamandole sodium salt],0.204,,0.0103 (active),0.00496 (active)
CCCCNC(=N)NC(=N)N [Buformin],1.04,1.06,1.02,0.991
C[N+](C)(C)C[C@H](O)CC(=O)[O-] [Levocarnitine],0.998,1.04,0.998,1
OCCN1CCN(CC/C=C2/c3ccccc3Sc3ccc(C(F)(F)F)cc32)CC1 [Flupentixol dihydrochloride cis-(Z)],0.946,0.997,1.01,0.828
CC1=C(C)C(=O)C(C(CCCCCC(=O)O)c2ccccc2)=C(C)C1=O (centres undefined) [Seratrodast],0.944,0.967,1.01,0.999
CN[C@@H]1CCc2[nH]c3ccc(C(N)=O)cc3c2C1 [Frovatriptan succinate],1.02,1.02,1,1
CC(=O)Oc1c(C)cccc1C(=O)O [Cresopirine],0.998,0.986,0.998,0.986
C[C@]12CCC3=C4CCC(=O)C=C4CC[C@H]3[C@@H]1CC[C@@]2(O)CC#N [Dienogest],1.03,1.04,1.02,1.02
O=C1c2cccc(O)c2C(=O)c2c(O)cccc21 [Danthron],0.689,0.525,0.991,0.369
CCc1ccc(C(=O)C(C)CN2CCCCC2)cc1 (centres undefined) [Eperisone Hydrochloride],1.03,1.04,1,0.989
CO/N=C(\C(=O)N[C@@H]1C(=O)N2C(C(=O)[O-])=C(C[n+]3ccn4ncccc43)CS[C@H]12)c1nsc(N)n1 [Cefozopran hydrochloride],,0.128,0.0996 (active),0.1
Cc1nc(=O)c2cc(CN(C)c3ccc(C(=O)N[C@@H](CCC(=O)O)C(=O)O)s3)ccc2[nH]1 [Raltitrexed],1.04,0.997,1,0.991
CO/N=C(\C(=O)N[C@@H]1C(=O)N2C(C(=O)OC(C)OC(C)=O)=C(COC(N)=O)CS[C@H]12)c1ccco1 (some centres undefined) [Cefuroxime axetil],,0.664,1.1,
CCOC(=O)Nc1ccc(NCc2ccc(F)cc2)nc1N [Flupirtine],1.08,1.05,1,0.979
N[C@@H](CSCCCO)C(=O)O [Fudosteine],1,0.987,0.996,1
Nc1nc(CC(=O)Nc2ccc(CCNC[C@H](O)c3ccccc3)cc2)cs1 [Mirabegron],1,0.989,0.991,1
O=C1OC(CN2CCOCC2)CN1/N=C/c1ccc([N+](=O)[O-])o1 (centres undefined) [Furaltadone hydrochloride],0.0255 (active),0.0192 (active),0.878,0.856
COCC1=C(C(=O)OC(C)OC(=O)OC(C)C)N2C(=O)[C@@H](NC(=O)/C(=N\OC)c3csc(N)n3)[C@H]2SC1 (some centres undefined) [Cefpodoxime proxetil],,,0.853,0.338
Cc1cc2nc3c(=O)[nH]c(=O)nc-3n(C[C@H](O)[C@H](O)[C@H](O)CO)c2cc1C [Riboflavine],1.11,1.07,1,0.991
CC/C=C(\C(=O)N[C@@H]1C(=O)N2C(C(=O)OCOC(=O)C(C)(C)C)=C(COC(N)=O)CS[C@H]12)c1csc(N)n1 [Cefcapene pivoxil hydrochloride monohydrate],,,1.03,0.159

# — the supplement of paper PMC12350171
